Whole data set: some 33,000 sequences, median “E-score (-0.5 to 0.5)” near -0.013, cut for the highest 2% near 0.3. What follows is part of a selection rich in the highest values, with near analogues and random picks from the rest.
The sequences below were run against T1, Msn1 (UniProt P22148) (assay: PBM E-score (8-mer binding enrichment) (E-score (-0.5 to 0.5)); higher = stronger / more preferred TF binding). Settings: protein concentration: 200 nM; construct: GST-full length.
T1 sequence: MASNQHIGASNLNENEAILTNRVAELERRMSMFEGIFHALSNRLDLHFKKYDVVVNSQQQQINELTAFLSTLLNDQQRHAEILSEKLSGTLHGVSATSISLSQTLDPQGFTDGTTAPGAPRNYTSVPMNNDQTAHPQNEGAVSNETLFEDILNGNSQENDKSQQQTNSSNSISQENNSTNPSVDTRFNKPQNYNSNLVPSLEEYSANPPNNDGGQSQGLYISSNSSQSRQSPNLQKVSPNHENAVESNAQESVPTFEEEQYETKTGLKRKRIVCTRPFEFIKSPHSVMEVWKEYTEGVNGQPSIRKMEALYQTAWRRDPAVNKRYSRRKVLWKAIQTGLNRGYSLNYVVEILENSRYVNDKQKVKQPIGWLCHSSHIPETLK
How it was run: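 For each ungapped eight-base word taken together with its reverse complement, the Universal PBM Analysis Suite assigned an E-score. Binding data came from GST-tagged yeast transcription factors, applied at about 100-200 nM, on universal all-10-mer Agilent arrays made double-stranded by primer extension. Fluorescent anti-GST marked bound protein, and scans were normalised with masliner.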

In order of rising “PBM E-score” value:
1. CCGACCCC  -0.354
2. ATGCTCCC  -0.341
3. CTGGCAGC  -0.271
4. GCCCGTTA  -0.266
5. CCCTGCAG  -0.245
6. GGCCGAAC  -0.239
7. CCAGCGCC  -0.229
8. GGGAGCGA  -0.219
9. GACGGCTC  -0.211
10. GCCCGCTA  -0.211
11. GAAGTAGC  -0.206
12. AGTAGGGG  -0.202
13. AGTGGGGA  -0.185
14. GCCGCCTA  -0.173
15. ACCGCGCC  -0.168
16. CGATTTGA  -0.163
17. CGGGGCCA  -0.157
18. GACGCCAA  -0.157
19. GACTCCTC  -0.149
20. GGGACCCA  -0.139
21. ACGTAGCG  -0.138
22. AGACTTGC  -0.136
23. AGCCTACA  -0.135
24. CCCCAATA  -0.122
25. AGGTCCTC  -0.119
26. TAGGGTGA  -0.1
27. CCATTGGC  -0.0912
28. GCGCTAGC  -0.0831
29. ATGGACCC  -0.0808
30. AACAGTAG  -0.0756
31. GCATATGC  -0.0698
32. TGGCCCAA  -0.0694
33. CTTAGCAC  -0.0653
34. AGTTTGTG  -0.0605
35. AGCTTGAT  -0.0595
36. CCATTTGA  -0.0557
37. GATGACTA  -0.0556
38. CGTTCGCC  -0.0525
39. CAAAGACC  -0.0488
40. CAGTTTAC  -0.0477
41. ATATGTTA  -0.0436
42. TAGCGTCA  -0.0365
43. CGCATACG  -0.0304
44. CTAGCTCA  -0.0294
45. AAGCGAGC  -0.0286
46. CGTGGGAA  -0.0248
47. AACATAGA  -0.021
48. CACCCGTA  -0.0199
49. CTTCGGTA  -0.0133
50. ATATTGTG  -0.00984
51. GCTAGTGA  -0.00743
52. AGAGCGAA  -0.00578
53. AGCTTAAT  -0.00074
54. AAAAGACC  0.00338
55. TAAAGATA  0.0041
56. ATTAGAGA  0.00489
57. ACAAGACG  0.0049
58. CTAGACAG  0.00829
59. CATCAGAA  0.00838
60. ATCCATTA  0.0133
61. ATTAGGGA  0.0137
62. CAGGTTGC  0.0156
63. GTATGTTA  0.0222
64. TTAGATAA  0.0312
65. CACATATA  0.0314
66. AGCGCATA  0.034
67. CACACATA  0.0356
68. GTATGTAA  0.0384
69. CTAGACAC  0.0417
70. AGTCAGGC  0.0431
71. AGGTCCTG  0.0441
72. GTCTTGGA  0.0469
73. TATGACCA  0.0481
74. AATTAGCG  0.0486
75. TGAATGAA  0.0496
76. CACATATC  0.0551
77. TACACATA  0.0567
78. ATATGTGG  0.0596
79. GATGACAC  0.06
80. AATACTCT  0.0619
81. AACATATC  0.0631
82. ATATTCCC  0.0634
83. CGTCTGCA  0.0663
84. ATATGTTG  0.0727
85. ATGGAAAT  0.0754
86. AAATTAAC  0.0769
87. CGGCGACA  0.0783
88. ACGAGGCG  0.0795
89. AGATTAAT  0.0857
90. CCGAACAG  0.0877
91. AACATATA  0.0881
92. AAACAGGG  0.09
93. CGATTAAA  0.0941
94. GTAGACAC  0.0944
95. CAAATTAA  0.0951
96. TATGTAAA  0.0978
97. CAAAGTTG  0.101
98. ATTTCCAC  0.106
99. TTAGAAAA  0.109
100. TCCTTCGA  0.11
101. ATGGACCA  0.114
102. ATGTACCC  0.115
103. GTAGACGA  0.115
104. CGTTTGAC  0.12
105. ATGGACGC  0.122
106. CATGACAG  0.13
107. AAAAGACG  0.135
108. GTCGACAC  0.141
109. ACATTGTA  0.143
110. GCAAGACA  0.157
111. GTGGAAAC  0.164
112. CTATGTCA  0.167
113. CTATTAAA  0.179
114. AGTTTGTA  0.182
115. ATGTACAG  0.185
116. AAAATTAA  0.187
117. CATTTAAC  0.188
118. GTGTACCA  0.189
119. CGTTTGTA  0.189
120. CCATTGTA  0.193
121. CGCATTTA  0.193
122. CATGACAC  0.193
123. CTGTCCTC  0.197
124. AAATTAAT  0.199
125. ATTTCCTG  0.206
126. ACATTGTG  0.207
127. ATATTCCA  0.212
128. GAAAGACA  0.227
129. ATGTACTA  0.233
130. GTCTGAAA  0.241
131. TCAAGACA  0.247
132. ATGGACAG  0.251
133. GGAAGACA  0.251
134. CGAAGACA  0.259
135. ATAAGACA  0.264
136. ATGGACGA  0.273
137. CTATTGTC  0.288
138. AATGACAA  0.29
139. TTATTAAA  0.29
140. GACATAGC  0.295
141. CTAAGACA  0.302
142. GTAAGACA  0.305
143. CTAGACAA  0.305
144. GTAGACAA  0.309
145. AGATTAAA  0.309
146. CCATTGTC  0.311
147. ATATTCCG  0.321
148. TGAAGACA  0.328
149. GATGACAA  0.336
150. ACAAGACA  0.34
151. GAAATTAA  0.34
152. AAAAGACA  0.342
153. ATATTAAA  0.344
154. GTATGTCA  0.35
155. AAATTAAA  0.355
156. GTGGACAC  0.356
157. TAAAGACA  0.356
158. ATGTACAA  0.36
159. GACATAGA  0.36
160. CAAAGACA  0.361
161. GACACATA  0.361
162. ATATGTCG  0.379
163. CATGACAA  0.383
164. TTAGACAA  0.394
165. ATATGTCA  0.401
166. TATGACAA  0.408
167. ACATTGTC  0.411
168. ATATTGTC  0.427
169. ATGGACAC  0.437
170. CGTTTGTC  0.44
171. AGTTTGTC  0.446
172. GACATATA  0.448
173. GACATATC  0.451
174. ATGTCCTC  0.481
175. ATGGACAT  0.484
176. ATGGACAA  0.485
177. ATGTCCTG  0.487

From the supplement of paper PMC3334620
